According to PubChem BioAssay (NCI):
The panel holds about 83,000 compounds, 20% with a hit somewhere; the sample as a whole holds those more often.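 Plates (96-well) were seeded with cells, treated with compound at one concentration, and incubated for 48 hours before percent growth was determined.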 Unmarked numbers belong to inactive results. Activity calls are given as the source filed them. Rule for the calls: active = growth percent below 10; inactive = the rest.

Legend:
Assay in all cases: NCI-60 one-dose screen, 48 h (100 = growth as untreated, 0 = no growth, -100 = all killed)
Conditions in all cases: 10 µM
SK-MEL-2 melanoma = test system: SK-MEL-2 melanoma
EKVX NSCLC = test system: EKVX NSCLC
SN12C renal = test system: SN12C renal
UO-31 renal = test system: UO-31 renal
TK-10 renal = test system: TK-10 renal
ACHN renal = test system: ACHN renal
CAKI-1 renal = test system: CAKI-1 renal
A498 renal = test system: A498 renal
CCRF-CEM leukemia = test system: CCRF-CEM leukemia
RPMI-8226 leukemia = test system: RPMI-8226 leukemia
OVCAR-8 ovarian = test system: OVCAR-8 ovarian
OVCAR-5 ovarian = test system: OVCAR-5 ovarian
OVCAR-4 ovarian = test system: OVCAR-4 ovarian
SK-OV-3 ovarian = test system: SK-OV-3 ovarian
IGROV1 ovarian = test system: IGROV1 ovarian
OVCAR-3 ovarian = test system: OVCAR-3 ovarian
HS 578T breast = test system: HS 578T breast
NCI/ADR-RES ovarian = test system: NCI/ADR-RES ovarian
MOLT-4 leukemia = test system: MOLT-4 leukemia
SR leukemia = test system: SR leukemia

Compound	growth (SK-MEL-2 melanoma)	growth (EKVX NSCLC)	growth (SN12C renal)	growth (UO-31 renal)	growth (TK-10 renal)	growth (ACHN renal)	growth (CAKI-1 renal)	growth (A498 renal)	growth (CCRF-CEM leukemia)	growth (RPMI-8226 leukemia)	growth (OVCAR-8 ovarian)	growth (OVCAR-5 ovarian)	growth (OVCAR-4 ovarian)	growth (SK-OV-3 ovarian)	growth (IGROV1 ovarian)	growth (OVCAR-3 ovarian)	growth (HS 578T breast)	growth (NCI/ADR-RES ovarian)	growth (MOLT-4 leukemia) [%]	growth (SR leukemia) [%]
Cc1ccc(C(C)C)cc1NC(=O)c1ccccc1N(C)C	86.8%	81.1%	88.1%	76.4%	90.2%	88.4%	70.6%	100%	80.1%	72.6%	101%	86.6%	90%	93.7%	88.6%	103%	110%	74.6%		
CCN1CCN(c2ccc(NC(=O)Nc3ccc(-c4cc(C(=O)NC(C)C)c5ncccc5n4)cc3)cc2C(F)(F)F)CC1	-71% (active)	-91.5% (active)	-94.3% (active)	-94.5% (active)	-92.7% (active)	-93.1% (active)	-95.2% (active)	-99.1% (active)	-44.5% (active)	-43.3% (active)	-83.3% (active)	-83.2% (active)	-83.2% (active)	-91% (active)	-86% (active)	-60.1% (active)	-37.7% (active)	-66.9% (active)		
CNCc1cccc2c1OCCCCCC[C@@](C)(O)CC1(CC1)S(=O)(=O)c1ccc(cc1)-c1cnc(N)c(n1)C(=O)N2	-98.7% (active)	-97.4% (active)	-93.9% (active)	-96.8% (active)	-92% (active)	-100% (active)	-94.6% (active)	-94.5% (active)	-6.39% (active)	-31.3% (active)	-65.5% (active)	-89.7% (active)	-76.9% (active)	-87.9% (active)	-91.2% (active)	-91.1% (active)	-40.5% (active)	-92.1% (active)		
CN1CCN(c2ccc(Nc3nc(NCCCNC(=O)c4ccc(Cl)cc4)c4sccc4n3)cc2)CC1	113%	88.3%	74.5%	67.3%	115%	73.1%	79.9%	136%	34.8%	48.5%	67.9%	90.8%	70.6%	103%	88.3%	109%	78.8%	91.6%		
CC[C@@]1(O)C(=O)OCc2c1cc1n(c2=O)Cc2c-1nc1cc(F)c(C)c3c1c2[C@@H](N)CC3	-29.2% (active)	15.4%	1.83% (active)	-82.4% (active)	6.02% (active)	-57.8% (active)	-22.9% (active)	-89.6% (active)	13.4%	-3.74% (active)	-38.3% (active)	-12.5% (active)	-4.52% (active)	-32% (active)	-47.8% (active)	-17.8% (active)	51.3%	-12.2% (active)		
CC(=O)Nc1ccc(-n2cnc3cc(-c4ccc(O)cc4)ccc32)cc1F	36.3%	60.6%	21.5%	20.7%	49.2%	20.4%	17.9%	72.4%	8% (active)	14.3%	15.9%	42.7%	61%	13%	35.9%	6.74% (active)	18.7%	4.16% (active)		
COc1cc(Cn2c(C(F)(F)F)cc3c(Cl)ncnc32)ccn1	-81.7% (active)	73%	51.3%	68.3%	97.1%	74.8%	-57.6% (active)	103%	-14.3% (active)	6.17% (active)	-16% (active)	93.7%	-58.4% (active)	75.4%	-90.6% (active)	-52.4% (active)	11.2%	67.7%		
Cc1ccc(S(=O)(=O)c2nc(-c3ccccc3)oc2S(=O)(=O)CC(=O)N2CCCC2)cc1	-50.6% (active)	5.22% (active)	-85% (active)	-100% (active)	-99.7% (active)	-100% (active)	-100% (active)	90.1%	-64.4% (active)	-53.4% (active)	-86.7% (active)	-87.2% (active)	-92.7% (active)	68.4%	18.4%	-92.8% (active)	20.5%	-69.5% (active)		
Cc1ccc(C(C)C)cc1NC(=O)c1ccccc1O	25.4%	49.7%	37.8%	16.6%	69.4%	44.7%	32.3%	67.8%	24.5%	3.01% (active)	59.1%	96.2%	24.6%	44.5%	54.3%	29.9%	43%	29.1%		
CC(=O)Nc1nc(-c2ccc(N3CCN(C)CC3)c(NS(=O)(=O)c3ccc(C(F)(F)F)cc3)c2)cs1	7.74% (active)	72.2%	13.7%	24.9%	10.8%	5.92% (active)	13.5%	52.3%	-13.4% (active)	-29.4% (active)	8.42% (active)	44.8%	43.3%	77%	47.5%	-3.33% (active)	38.6%	-18.2% (active)		
COc1cc(NC(=O)c2cc(-c3ccc(F)cc3F)ccc2O)cc(OC)c1OC	-5.57% (active)	50%	18.6%	9.27% (active)	33%	55.9%	30.6%	-1.46% (active)	25.6%	12%	48%	111%	17.3%	34.5%	38%	26.1%	26.1%	41.5%		
CC1(C)CC[C@]2(C(=O)NCCCNCCCCNCCCN)CC[C@]3(C)C(=CC[C@@H]4[C@@]5(C)Cc6c([nH]c7ccccc67)C(C)(C)[C@@H]5CC[C@]43C)[C@H]2C1	101%	90.7%	91.4%	71%	96.9%	93.9%	78%	147%	64.4%	68.3%	98.6%	91.1%	102%	66.6%	77.3%	118%	93.6%	93.2%		
Cc1ccc(C(=O)Nc2ccc(-n3c(C)nc4c(cnn4-c4ccccc4)c3=O)cc2)cc1	78.3%	30.5%	73.3%		82.3%	61.8%	72.4%	87.3%	46.3%	58.4%	76.8%	86%	49.8%	97.4%	71.6%	97%	84.8%	52.7%	34.3	
COc1ccc(C(=O)NC(=S)N2CCN(c3ncnc4c3cnn4-c3ccccc3)CC2)cc1	57.6%	81.4%	46%	69%	101%	64.3%	28.1%	115%		72.6%	51.3%	79.3%	54.1%	7.3% (active)	66.4%	83.1%	51%	61.7%	58.2	12.3
CCN1CCN(c2ccc(NC(=O)Nc3ccc(-c4cc(C(=O)NC)c5ncccc5n4)cc3)cc2C(F)(F)F)CC1	-72.8% (active)	-100% (active)	-96.5% (active)	-100% (active)	-98.9% (active)	-100% (active)	-100% (active)	-98.4% (active)	-52.5% (active)	-50.3% (active)	-94.1% (active)		-100% (active)	-88.7% (active)	-98.2% (active)	-100% (active)	-51.5% (active)	-65.3% (active)		
